AMA1 RON2 block: disrupts binding of P. falciparum AMA1 to RON2 | AlphaScreen AMA1-biotinylated RON2 peptide binding | Potency, µM (highest dose often 58.2 µM), without a hit: at the top dose activity change, negative = inhibition, hits mostly inhibitors | 0.2% of 360,000 active;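 note: 0% = vehicle wells and -100% = peptide control; nearly all actives have a fitted effect of over 45% in size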
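AMA1 (3D7) with his tag at 25 nM final met compounds first, then biotinylated RON2 peptide at 25 nM; detection used donor plus acceptor beads, 10 µg/mL apiece, read by AlphaScreen after 30 min at room temperature.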
Pf growth 48h: inhibits P. falciparum growth in the first generation, 48 h; 5.9% of 310,000 active; P. falciparum luciferase growth in erythrocytes, 48 h; AID 504832; Potency, µM (highest dose often 28.7 µM), for inactives: top-dose activity change, negative = inhibition, most hits filed as inhibitors
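Luciferase-expressing P. falciparum in infected erythrocytes (2% hematocrit, 0.1% parasitemia final) in RPMI 1640/0.5% Albumax were exposed to compound for 48 hours at 37 C, 5% CO2; growth read as luminescence.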
Vaccinia Venus: inhibitors of vaccinia virus (Venus reporter); AID 720580; Potency, µM (series often up to 36.5 µM), without a hit: top-dose activity change, negative = inhibition, usual class: inhibitors; 0.46% of 330,000 active; Vaccinia virus Venus reporter expression, fluorescence; calls by dose curve; tested in A549 cells; note: nearly all actives have a fitted effect of over 30% in size
Vaccinia mCherry: inhibitors of vaccinia virus infection (mCherry reporter signal); Vaccinia virus mCherry reporter infection, fluorescence; Potency, µM (doses to about 36.5 µM), inactives show top-dose activity change, negative = inhibition, actives largely listed as inhibitors; 0.63% of 310,000 active; AID 720579; calls by dose curve; tested in A549 cells; note: nearly all actives have a fitted effect of over 35% in size
Pf growth 96h: P. falciparum growth inhibition at 96 hour, primary screen for plastid delayed-death inhibitors | P. falciparum luciferase reporter growth, 96 h | Potency, µM (titrated, usually from 28.7 µM), for the others: at the top dose activity change, negative = inhibition, most hits filed as inhibitors | 6.9% of 320,000 active | AID 504834
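Cell-based qHTS: luciferase-tagged P. falciparum in erythrocytes (2% hematocrit, 0.05% parasitemia final) incubated with compounds for 96 hours, 37 C, 5% CO2; luciferase detection reagent then added and luminescence measured.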
* marks the source's active call; other numbers are inactive results; i = inactive; ? = inconclusive; / = no result shown. A selection: hits, their analogues and other compounds. The true share with any hit is near 8.7%. Unless noted, calls come from the whole dose curve; as a rule, active = well fitted curve in the direction sought with a large enough effect; inconclusive = small, poorly fitted or top-dose-only effect, or another doubt; inactive = no such curve, though single readings can be large; an effect the other way counts as inactive or inconclusive. Unless noted, % is set by controls: 0 for no effect and ±100 for the full control effect; potency is the fitted concentration of half-maximal effect.

SMILES	AMA1 RON2 block	Pf growth 48h	Vaccinia Venus	Vaccinia mCherry	Pf growth 96h
COc1ccccc1CNC(=O)CN1C(=O)CSc2ccc(S(=O)(=O)N3CCCC3)cc21	1%	13µM*	-15%	-8%	?
COc1ccc(CCNC(=O)c2cc(C(=O)c3cc(C)ccc3O)cn(CCc3ccc(OC)cc3)c2=O)cc1	-9%	6.6µM*	-12%	-24%	3.3µM*
CC(C)n1ncc2c(C(=O)N3CCN(S(=O)(=O)c4cccc(F)c4)CC3)cc(C3CC3)nc21	0%	/	-8%	-12%	/
c1csc(-c2csc3nc(CN4CCOCC4)nc(NCc4ccc5c(c4)OCO5)c23)c1	-29%	?	/	/	8.3µM*
Cc1ccc(S(=O)(=O)N(Cc2n[nH]c(=S)n2-c2ccccc2)c2ccccc2)cc1	66%	2.3µM*	-9%	i	?
COc1cc(/C=C(\C#N)c2ccccn2)ccc1OCc1ccc(Cl)cc1	-23%	6.6µM*	-13%	-12%	5.2µM*
Cc1ccsc1/C=C1\SC(=S)N(CC2CCCO2)C1=O (stereo not drawn)	-21%	27%	5%	i	1.3µM*
COCc1cc(=O)n2[nH]c(N)nc2n1	5%	10µM*	/	/	?
Cc1oc(-c2cccc(Cl)c2)nc1CSc1nnc(C)n2c1cc1occc12	/	/	-6%	4%	/
Cc1cc2ccccc2n1CCNC(=O)c1ccccc1	-6%	29%	59%	/	11%
CCOC(=O)C1=C(N)OC2=C(C(=O)CCC2)C12C(=O)N1c3c(ccc(C)c32)C(C)=CC1(C)C (stereo not drawn)	1%	?	-27%	-30%	12µM*
O=C(CN1CCN(S(=O)(=O)c2ccccc2)CC1)N1CCc2ccccc21	-7%	?	/	/	12µM*
CCOc1ccc(C(=O)c2cn(CC(=O)Nc3ccc4c(c3)OCO4)c3ccc(OC)cc3c2=O)cc1	/	/	-4%	1%	/
Cc1cc(Br)ccc1OCCCCNCCO	-7%	?	/	/	10µM*
Cc1ccc(CNC(=O)c2ccc(N3CCC4(CC3)CC(c3ccccc3)=NO4)c(NC(=O)c3ccco3)c2)cc1	-6%	?	-8%	-19%	1µM*
CCc1ccccc1NC(=O)N[C@@H](C)C(=O)OC	19%	14%	-8%	i	3%
CC1=C(C(=O)Nc2ccccc2)C(c2ccncc2)n2nc(SCc3ccccc3F)nc2N1 (stereo not drawn)	/	/	-7%	-11%	/
O=C(NCc1ccc(F)cc1)c1noc2c1CCCCC2	4%	31%	/	/	?
Cc1ccc(OCC(=O)Nc2ccc(S(=O)(=O)N(C)C3CCN(C)CC3)cc2)c(C)c1	-12%	12µM*	/	/	?
Cc1ccc(S(=O)(=O)N2CCN(c3nc(-c4ncco4)nc4ccccc34)CC2)cc1	/	/	-15%	-18%	/
CCNc1c([N+](=O)[O-])c(=O)n(CC)c2ccccc12	-1%	-1%	-18%	i	10%
O=C(Nc1ccon1)c1ccc(OC2CCCC2)cc1	-3%	-14%	-6%	-6%	5.2µM*
CCOc1cccc(C2c3c(-c4cc(C)ccc4O)n[nH]c3C(=O)N2Cc2ccco2)c1 (stereo not drawn)	/	/	-15%	-11%	/
COCCOc1ccc(C(F)(F)F)cc1NC(=O)Cc1ccc(S(=O)(=O)N2CCOCC2)s1	-8%	12µM*	-23%	-1%	8.3µM*
COc1ccc(N2CCN(S(=O)(=O)c3ccc(-n4cnnn4)c(C)c3)CC2)cc1	15%	8%	-14%	i	23%
SMILES	AMA1 RON2 block	Pf growth 48h	Vaccinia Venus	Vaccinia mCherry	Pf growth 96h
O=C(NC1CCCCCC1)C(=S)N1CCOCC1	-3%	7%	-5%	3%	?
Cc1cc(S(=O)(=O)Nc2c(NC3CCCCC3)c3ccccc3oc2=O)ccc1F	7%	12%	/	/	10µM*
C(#Cc1ccccc1)C[N+]1(CC#Cc2ccccc2)CCCCC1	0%	-14%	-3%	-18%	-22%
OCC1(CC2CCCCO2)CCN(C/C=C/c2ccccc2)CC1 (stereo not drawn)	4%	5.2µM*	-14%	-16%	-15%
CCOC(=O)Cn1nc(-c2ccc(Cl)cc2)ccc1=O	-3%	12%	/	/	9.3µM*
COCCn1c(SCC(=O)N2CCCCCC2)nc2c([nH]c3ccccc32)c1=O	5%	?	-6%	-12%	?
Cc1sc2ncnc(N/N=C/c3ccccc3O)c2c1C	2%	2.9µM*	?	3.5µM*	6%
